Reference: PubChem BioAssay (NCATS)
Inconclusive results are not listed. The source made the active and inactive calls. Unless noted, the call rests on the fitted dose curve; in most records, active means well fitted curve in either direction with a large enough effect (not every such curve was filed as active); inconclusive means small, poorly fitted or top-dose-only effect, or another doubt; inactive means flat fitted curve, though single readings scatter.

Columns and labels:
[1] = target: Lysosomal acid glucosylceramidase (Homo sapiens) (UniProt P04062); assay: Glucocerebrosidase-p2 (AID 348; in the data active means potency below about 10 µM; further: potency means the concentration at half of the fitted maximal effect); conditions: purified GBA, blue fluorogenic substrate, 40 min
How it was run: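 Compounds titrated from 0.6 nM upwards against 0.2 nM enzyme in pH 5.9 citric acid/KH2PO4, taurocholate, tween-20; blue fluorogenic substrate 80 uM, 40 min room temperature, stopped and read Ex 365/Em 440 for AC50.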

[2] = AP1 Signaling Pathway (AID 357); conditions: ME-180 AP-1-bla reporter, EGF-induced, beta-lactamase ratio, 5 h; at 7.69 µM (top of the series) unless noted;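 further: ME-180 reporter cells stimulated with EGF at its EC50 level; on the % scale 0 is the no-effect control and ±100 the full control effect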
How it was run: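 AP-1-bla ME-180 cells, Opti-MEM + 0.5% dialyzed FBS, plated overnight 37 °C. Cpd titration + EC50 EGF, 5 h 37 °C. CCF4 2.5 h RT; ex 405, em 460/530 ratio → %activity, AC50.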

[3] = NFAT Signaling Pathway (AID 444); conditions: Jurkat NFAT-bla M1, carbachol, beta-lactamase ratio, 5 h; at 7.69 µM (top of the series) unless noted;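 further: carbachol stimulus at about its EC50 of 1 µM final; on the % scale 0 is the no-effect control and ±100 the full control effect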
How it was run: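 Jurkat cells with NFAT-driven β-lactamase reporter and co-expressed M1 receptor, stimulated with carbachol (final 1 uM, ~EC50), compound titration, 5 h at 37 °C. CCF4 loaded 1 h at RT; 460/530 nm ratio gave %activity and AC50.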

[4] = target: Glucocorticoid receptor (Homo sapiens) (UniProt P04150); assay: GR-GFP Redistribution (AID 450;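 active means compounds whose dose series gives a full or clear partial fitted curve of increased nuclear translocation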; further: potency means the concentration at half of the fitted maximal effect); conditions: U2OS GR-GFP nuclear translocation, laser cytometry, 2 h
[5] = target: Glucocorticoid receptor (Homo sapiens) (UniProt P04150); assay: GR-EFC Redistribution (AID 451; calls by dose curve; further: potency means the concentration at half of the fitted maximal effect); conditions: CHO-K1 GR-EFC translocation, beta-gal luminescence, 2 h
How it was run: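 CHO-K1 cells expressing nuclear EA and GR-ED fragments of b-gal; compounds titrated up to 46 uM final, 2 h at 37 C. GR nuclear translocation read as complemented b-gal luminescence after 1 h RT detection.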

[6] = target: Mitogen-activated protein kinase 10 (Mus musculus) (UniProt Q61831); assay: JNK3 AlphaScreen Assay (AID 530); conditions: JNK3 lysate, c-Jun phosphorylation; series mostly up to 57.1 µM;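 further: kinase came from lysate of stimulated human HepG2 cells; signal reports phosphorylation of biotinylated GST-cJun 1-79 at Ser73 with 10 µM ATP; on the % scale 0 is the no-effect control and ±100 the full control effect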
How it was run: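 Pre-activated (IL-1β/TNFα) JNK3 in HepG2 lysates phosphorylates biotin-GST-cJun(1-79), 10 uM ATP; anti-phospho-cJun(Ser73) AlphaScreen read at room temperature, pH 7.6 Tris buffer. Compounds pre-incubated 15 min as titrations.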

[7] = target: 3',5'-cyclic-AMP phosphodiesterase 4B (Homo sapiens) (UniProt Q07343); assay: qHTS Assay for Inhibitors of PDE-IV (AID 607; active means well fitted activation curve with a large enough effect in the main read-out, with a control signal flat, not every such curve was filed as active; further: % of control where 0% means no effect); conditions: HEK293 ACTOne CNG channel cells, membrane potential fluorescence; series mostly up to 22.9 µM
How it was run: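 The readout is membrane depolarisation from a cAMP-sensing CNG channel, detected with a potential dye at ex 535/em 590. Cells were HEK293-derived (endogenous PDE-IV) at 1000 cells/well, titrated up to 22.9 uM final.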

[8] = Stat Signaling Pathway (AID 446); conditions: ME-180 SIE beta-lactamase reporter, IL-6 stimulated, 5 h; at 7.69 µM (top of the series) unless noted;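 further: ME-180 cervical cancer cells given 40 pM IL-6 alongside compound; SIE-controlled beta-lactamase reporter measured as 460/530 nm FRET emission ratio; on the % scale 0 is the no-effect control and ±100 the full control effect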
How it was run: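 Screening format detects activators and inhibitors alike: ME-180 SIE-bla cells stimulated at 40 pM IL-6 for 5 hrs with compound, then dual-emission beta-lactamase read at 405 nm excitation.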

[9] = target: Ubiquitin carboxyl-terminal hydrolase 1 (Homo sapiens) (UniProt O94782); assay: Inhibitors of USP1/UAF1: Pilot qHTS (AID 504865; active means well fitted curve in the direction sought with a large enough effect; an effect the other way counts as inactive or inconclusive;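 further: rhodamine fluorescence freed from ubiquitin-rhodamine substrate followed over time; top concentration of the series differs between compounds; on the % scale 0 is the no-effect control and ±100 the full control effect; nearly all actives have a fitted effect of over 35% in size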); conditions: purified USP1/UAF1, Ub-rhodamine cleavage fluorescence; series mostly up to 114 µM
How it was run: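 In 50mM HEPES pH 7.8 containing 0.5mM EDTA, 1mM TCEP, 0.1 mg/ml BSA and 0.01% Tween-20, 1nM USP1/UAF1 is exposed to compound for 15 min, then Ub-Rho (150nM final) is added and fluorescence is read over time.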

[10] = target: Cytochrome P450 2D6 (Homo sapiens) (UniProt P10635); assay: qHTS Assay for Inhibitors and Substrates of Cytochrome P450 2D6 (AID 891; active means well fitted curve in the direction sought with a large enough effect; an effect the other way counts as inactive or inconclusive; further: potency means the concentration at half of the fitted maximal effect; nearly all actives have a fitted effect of over 60% in size); conditions: recombinant CYP2D6, luciferin-ME EGE luminescence; series mostly up to 11.4 µM
How it was run: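 Human CYP2D6 (5 nM) with 30 uM Luciferin-ME EGE (at Km) in 100 mM KPO4, compound preincubated 10 min, then NADPH regeneration system for 60 min at room temperature. Luciferin read by luminescence; normalized to 1.43 uM quinidine.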

[11] = target: Cytochrome P450 1A2 (Homo sapiens) (UniProt P05177); assay: p450-cyp1a2 (AID 410; calls by dose curve; further: potency means the concentration at half of the fitted maximal effect;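 on activity change, negative = inhibition: -100% = full effect of reference inhibitor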); conditions: recombinant CYP1A2, luciferin-ME demethylation, luminescence; series mostly up to 11.4 µM
How it was run: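 20nM CYP1A2 with 100uM Luciferin-ME (at Km) in 100mM KPO4; compound preincubated 10 min, NADPH regeneration added, 60 min at room temperature. Luciferin quantified by luminescence after detection reagent; normalized to 57 uM furafylline.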

[12] = target: Cytochrome P450 2C9 (Homo sapiens) (UniProt P11712); assay: qHTS Assay for Inhibitors and Substrates of Cytochrome P450 2C9 (AID 883; active means well fitted curve in the direction sought with a large enough effect; an effect the other way counts as inactive or inconclusive; further: potency means the concentration at half of the fitted maximal effect; nearly all actives have a fitted effect of over 60% in size); conditions: recombinant CYP2C9, luciferin-H luminescence, 60 min; series mostly up to 57.1 µM
How it was run: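 Human CYP2C9 (10nM) with Luciferin-H at 100uM (its KM) in 25mM KPO4; compound preincubated 10 min at 37C, then NADPH regeneration for 60 min at 37C. Luciferin read by luminescence after detection reagent; normalized to 57uM sulphaphenazole as full inhibition.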

[13] = target: Cytochrome P450 2C19 (Homo sapiens) (UniProt P33261); assay: qHTS Assay for Inhibitors and Substrates of Cytochrome P450 2C19 (AID 899; active means well fitted curve in the direction sought with a large enough effect; an effect the other way counts as inactive or inconclusive; further: potency means the concentration at half of the fitted maximal effect; nearly all actives have a fitted effect of over 60% in size); conditions: recombinant CYP2C19, luciferin-H EGE luminescence; series mostly up to 11.4 µM
How it was run: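 5 nM human CYP2C19 with 10uM Luciferin-H EGE (at KM) in 50mM KPO4, compound preincubated 10 min at 37C, then NADPH regeneration for 60 min at 37C. Luciferin read by luminescence after detection reagent; normalized to 57uM ketoconazole as full inhibition.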

Glucocorticoid receptor (Homo sapiens), sequence (P04150 whole entry, looked up, the tested form may be a part): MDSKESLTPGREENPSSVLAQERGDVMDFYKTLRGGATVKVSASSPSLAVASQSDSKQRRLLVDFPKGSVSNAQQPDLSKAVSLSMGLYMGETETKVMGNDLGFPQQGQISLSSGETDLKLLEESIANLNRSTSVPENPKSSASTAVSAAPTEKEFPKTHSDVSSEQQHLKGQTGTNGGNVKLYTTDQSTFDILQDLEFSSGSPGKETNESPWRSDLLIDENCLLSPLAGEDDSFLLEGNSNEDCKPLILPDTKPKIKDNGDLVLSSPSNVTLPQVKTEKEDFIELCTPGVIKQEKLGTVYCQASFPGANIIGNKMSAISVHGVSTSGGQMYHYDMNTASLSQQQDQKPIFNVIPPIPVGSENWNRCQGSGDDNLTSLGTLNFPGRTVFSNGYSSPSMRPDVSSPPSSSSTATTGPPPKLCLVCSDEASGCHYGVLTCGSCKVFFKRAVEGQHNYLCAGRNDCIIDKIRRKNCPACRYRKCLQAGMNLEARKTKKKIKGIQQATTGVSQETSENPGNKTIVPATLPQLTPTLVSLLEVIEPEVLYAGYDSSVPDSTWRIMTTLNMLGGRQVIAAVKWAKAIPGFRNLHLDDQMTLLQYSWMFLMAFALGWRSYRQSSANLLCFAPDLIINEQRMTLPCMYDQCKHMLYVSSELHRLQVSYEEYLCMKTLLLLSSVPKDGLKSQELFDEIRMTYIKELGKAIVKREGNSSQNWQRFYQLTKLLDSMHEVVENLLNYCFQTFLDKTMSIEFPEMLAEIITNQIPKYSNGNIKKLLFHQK
3',5'-cyclic-AMP phosphodiesterase 4B (Homo sapiens), sequence (Q07343 whole entry, looked up): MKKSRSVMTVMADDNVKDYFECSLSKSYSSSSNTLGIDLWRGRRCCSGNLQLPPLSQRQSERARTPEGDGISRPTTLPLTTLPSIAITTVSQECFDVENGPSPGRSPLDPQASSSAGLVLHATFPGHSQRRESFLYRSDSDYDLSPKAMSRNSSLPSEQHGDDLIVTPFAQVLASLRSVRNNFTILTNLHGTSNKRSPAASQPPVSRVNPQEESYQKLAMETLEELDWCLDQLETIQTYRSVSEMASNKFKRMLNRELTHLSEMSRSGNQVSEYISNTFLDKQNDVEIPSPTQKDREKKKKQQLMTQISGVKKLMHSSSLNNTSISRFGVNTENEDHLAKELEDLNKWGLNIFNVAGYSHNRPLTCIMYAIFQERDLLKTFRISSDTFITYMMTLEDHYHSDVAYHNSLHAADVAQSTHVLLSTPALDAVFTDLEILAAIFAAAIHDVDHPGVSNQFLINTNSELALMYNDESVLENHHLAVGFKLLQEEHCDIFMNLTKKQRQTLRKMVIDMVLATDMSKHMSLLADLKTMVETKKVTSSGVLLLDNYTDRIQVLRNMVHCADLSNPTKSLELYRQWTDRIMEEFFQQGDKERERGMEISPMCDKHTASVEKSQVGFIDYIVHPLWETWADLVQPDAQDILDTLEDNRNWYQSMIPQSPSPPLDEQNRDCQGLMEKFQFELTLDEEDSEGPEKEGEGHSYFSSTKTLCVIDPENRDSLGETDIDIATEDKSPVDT
Lysosomal acid glucosylceramidase (Homo sapiens), sequence (P04062 whole entry, looked up): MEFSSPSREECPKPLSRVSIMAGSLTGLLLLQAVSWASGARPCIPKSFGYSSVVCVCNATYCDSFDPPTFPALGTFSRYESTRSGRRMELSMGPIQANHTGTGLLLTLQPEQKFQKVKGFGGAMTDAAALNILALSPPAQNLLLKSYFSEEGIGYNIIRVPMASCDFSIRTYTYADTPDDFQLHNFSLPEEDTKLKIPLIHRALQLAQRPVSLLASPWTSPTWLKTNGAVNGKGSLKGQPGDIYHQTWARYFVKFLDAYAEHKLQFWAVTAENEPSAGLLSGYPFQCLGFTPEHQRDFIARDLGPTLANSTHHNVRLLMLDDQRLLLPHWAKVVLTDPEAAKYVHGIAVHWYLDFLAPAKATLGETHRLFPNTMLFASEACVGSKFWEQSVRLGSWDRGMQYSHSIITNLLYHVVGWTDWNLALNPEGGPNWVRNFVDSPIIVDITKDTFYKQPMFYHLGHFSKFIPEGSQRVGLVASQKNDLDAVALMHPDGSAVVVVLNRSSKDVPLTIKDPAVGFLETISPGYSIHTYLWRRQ
Ubiquitin carboxyl-terminal hydrolase 1 (Homo sapiens), sequence (O94782 whole entry, looked up): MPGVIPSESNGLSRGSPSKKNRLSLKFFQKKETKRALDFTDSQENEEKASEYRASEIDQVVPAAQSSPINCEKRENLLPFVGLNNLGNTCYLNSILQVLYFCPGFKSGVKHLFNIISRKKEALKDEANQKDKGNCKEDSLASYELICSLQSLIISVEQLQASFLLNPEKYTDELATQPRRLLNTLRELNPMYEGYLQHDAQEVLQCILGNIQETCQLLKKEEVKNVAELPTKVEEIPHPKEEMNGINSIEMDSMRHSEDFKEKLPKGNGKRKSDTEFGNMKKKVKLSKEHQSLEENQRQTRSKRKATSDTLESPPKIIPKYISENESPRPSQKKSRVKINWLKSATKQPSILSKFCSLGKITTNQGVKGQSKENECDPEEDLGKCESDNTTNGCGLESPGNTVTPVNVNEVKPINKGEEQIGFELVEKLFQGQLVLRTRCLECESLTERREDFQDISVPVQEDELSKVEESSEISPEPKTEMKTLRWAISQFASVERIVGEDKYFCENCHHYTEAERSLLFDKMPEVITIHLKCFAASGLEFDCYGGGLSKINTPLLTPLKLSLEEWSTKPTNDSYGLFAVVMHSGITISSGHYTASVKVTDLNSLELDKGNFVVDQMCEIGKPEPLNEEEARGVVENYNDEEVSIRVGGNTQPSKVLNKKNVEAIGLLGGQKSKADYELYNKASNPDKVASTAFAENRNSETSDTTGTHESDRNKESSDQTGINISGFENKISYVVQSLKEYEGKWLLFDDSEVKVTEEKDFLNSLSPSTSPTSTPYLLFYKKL
Cytochrome P450 2D6 (Homo sapiens), sequence (P10635 whole entry, looked up): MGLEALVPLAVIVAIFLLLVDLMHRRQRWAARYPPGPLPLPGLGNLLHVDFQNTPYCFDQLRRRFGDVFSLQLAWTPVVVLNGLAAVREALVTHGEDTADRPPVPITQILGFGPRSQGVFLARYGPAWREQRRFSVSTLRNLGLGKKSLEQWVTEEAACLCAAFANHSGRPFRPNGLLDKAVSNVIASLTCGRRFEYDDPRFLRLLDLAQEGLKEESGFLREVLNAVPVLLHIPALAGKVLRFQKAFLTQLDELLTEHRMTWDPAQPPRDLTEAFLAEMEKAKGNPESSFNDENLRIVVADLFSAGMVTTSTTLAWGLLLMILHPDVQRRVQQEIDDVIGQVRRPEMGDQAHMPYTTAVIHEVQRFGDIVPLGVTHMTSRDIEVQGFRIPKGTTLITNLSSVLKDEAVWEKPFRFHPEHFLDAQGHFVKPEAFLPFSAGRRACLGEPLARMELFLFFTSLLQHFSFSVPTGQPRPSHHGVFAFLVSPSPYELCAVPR
Cytochrome P450 1A2 (Homo sapiens), sequence (P05177 whole entry, looked up): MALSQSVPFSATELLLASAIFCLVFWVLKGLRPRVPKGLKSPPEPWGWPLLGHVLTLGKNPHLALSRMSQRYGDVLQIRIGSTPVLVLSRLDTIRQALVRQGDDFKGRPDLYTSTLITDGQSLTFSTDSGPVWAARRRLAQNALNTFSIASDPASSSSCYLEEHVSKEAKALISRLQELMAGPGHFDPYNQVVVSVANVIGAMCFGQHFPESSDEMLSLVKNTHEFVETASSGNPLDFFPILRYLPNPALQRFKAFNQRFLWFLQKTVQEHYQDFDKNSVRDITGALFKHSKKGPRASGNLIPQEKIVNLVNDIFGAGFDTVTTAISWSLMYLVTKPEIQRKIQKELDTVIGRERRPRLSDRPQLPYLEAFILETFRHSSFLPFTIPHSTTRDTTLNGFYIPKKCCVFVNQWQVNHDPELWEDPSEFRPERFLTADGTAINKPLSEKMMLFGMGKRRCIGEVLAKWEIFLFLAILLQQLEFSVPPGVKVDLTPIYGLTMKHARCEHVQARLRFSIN
Cytochrome P450 2C9 (Homo sapiens), sequence (P11712 whole entry, looked up): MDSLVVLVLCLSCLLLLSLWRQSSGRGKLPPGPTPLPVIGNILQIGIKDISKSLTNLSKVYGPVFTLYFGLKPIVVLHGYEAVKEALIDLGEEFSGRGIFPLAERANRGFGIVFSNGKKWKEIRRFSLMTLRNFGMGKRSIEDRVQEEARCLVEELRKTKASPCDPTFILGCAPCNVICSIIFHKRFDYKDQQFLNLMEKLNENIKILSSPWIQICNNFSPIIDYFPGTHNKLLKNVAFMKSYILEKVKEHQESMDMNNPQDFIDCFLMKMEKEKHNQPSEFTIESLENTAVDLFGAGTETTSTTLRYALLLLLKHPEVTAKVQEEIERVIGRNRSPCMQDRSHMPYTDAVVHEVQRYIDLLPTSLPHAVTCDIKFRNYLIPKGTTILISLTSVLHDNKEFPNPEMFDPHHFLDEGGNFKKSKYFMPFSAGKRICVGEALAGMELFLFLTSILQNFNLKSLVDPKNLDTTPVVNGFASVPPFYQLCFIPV
Cytochrome P450 2C19 (Homo sapiens), sequence (P33261 whole entry, looked up): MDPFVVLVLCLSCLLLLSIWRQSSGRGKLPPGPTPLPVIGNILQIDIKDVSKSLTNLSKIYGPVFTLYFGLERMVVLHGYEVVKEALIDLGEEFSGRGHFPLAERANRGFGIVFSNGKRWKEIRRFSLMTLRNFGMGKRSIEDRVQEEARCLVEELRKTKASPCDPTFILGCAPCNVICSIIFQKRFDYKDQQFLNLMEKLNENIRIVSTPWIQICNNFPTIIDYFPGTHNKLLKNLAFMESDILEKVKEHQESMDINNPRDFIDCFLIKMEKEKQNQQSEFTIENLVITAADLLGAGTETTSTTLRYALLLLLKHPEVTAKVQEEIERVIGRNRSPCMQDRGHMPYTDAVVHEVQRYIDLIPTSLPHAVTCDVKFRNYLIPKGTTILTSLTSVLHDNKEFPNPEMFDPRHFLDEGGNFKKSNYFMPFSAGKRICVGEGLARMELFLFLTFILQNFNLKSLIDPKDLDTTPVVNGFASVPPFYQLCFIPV

COc1cccc2c1C(=O)c1c(O)c3c(c(O)c1C2=O)C[C@](O)(/C(C)=N\O)C[C@@H]3O[C@H]1C[C@H](N)[C@@H](O)[C@H](C)O1
inactive: Potency [1] > 11.4 µM | activity change, negative = inhibition [2] 26.1% | activity change, negative = inhibition [3] -24.2% | Potency [4] > 46 µM | Potency [5] > 9.22 µM | activity change, negative = inhibition [6] -16.4% [at 11.4 µM] | outcome [7]

CN(C)CCC(C#N)(c1ccccc1)c1ccccc1
inactive: Potency [1] > 11.4 µM | activity change, negative = inhibition [2] 6.93% | activity, negative = inhibition [8] 6.64% | Potency [4] > 46 µM | Potency [5] > 9.22 µM | activity change, negative = inhibition [6] 2.05% [at 11.4 µM] | outcome [7]

O=C1C[C@@H]2OCC=C3CN4CC[C@]56c7ccccc7N1[C@@H]5[C@@H]2[C@H]3C[C@H]46 (tested in a mixture with another compound)
inactive: Potency [1] > 11.4 µM | activity change, negative = inhibition [2] 5.95% | activity change, negative = inhibition [6] 1.78% [at 11.4 µM] | outcome [7] | Potency [9]

COC1=C(C)C(=O)c2c(c(COC(N)=O)c3n2C[C@@H]2[C@@H]3N2C)C1=O (stereo partly drawn)
inactive: Potency [1] > 11.4 µM | Potency [4] > 46 µM | Potency [5] > 9.22 µM | activity change, negative = inhibition [6] -0.1% [at 11.4 µM] | outcome [7]
active: Potency [10] 1.58 µM

C[C@@]12CC[C@H]3[C@H](CCC4=CC(=O)CC[C@H]43)[C@H]1CC[C@H]2OC1(O)C(=O)c2ccccc2C1=O
inactive: Potency [1] > 11.4 µM | activity change, negative = inhibition [2] 1.93% | activity change, negative = inhibition [3] -18.3% | activity, negative = inhibition [8] -10.1% | Potency [4] > 46 µM | activity change, negative = inhibition [6] -3.36% [at 11.4 µM] | outcome [7]

Cc1ccc(NC(=[OH+])c2cc3ccccc3cc2O)c(C)c1.Cc1ccc(NC(=[OH+])c2cc3ccccc3cc2O)c(C)c1.[Ni]
inactive: Potency [1] > 11.4 µM | Potency [4] > 46 µM | Potency [5] > 9.22 µM | activity change, negative = inhibition [6] 1.02% [at 11.4 µM]
active: Potency [11] 0.251 µM | Potency [12] 3.16 µM | Potency [13] 2 µM

O=[As](O)(O)c1ccc(Cc2ccc([As](=O)(O)O)cc2)cc1
active: activity change, negative = inhibition [3] -132%
inactive: Potency [1] > 11.4 µM | activity, negative = inhibition [8] -5.31% | Potency [4] > 46 µM | Potency [5] > 9.22 µM | activity change, negative = inhibition [6] -5.31% [at 11.4 µM]

Cc1ccc(S(=O)(=O)O[C@H]2CN3CCC2CC3)cc1
inactive: Potency [1] > 11.4 µM | activity change, negative = inhibition [2] 10.6% | activity, negative = inhibition [8] -1.72% | Potency [4] > 46 µM | Potency [5] > 9.22 µM | activity change, negative = inhibition [6] 5.42% [at 11.4 µM] | outcome [7]

C=C[C@@H]1CN2CC[C@H]1C[C@H]2[C@H](O)c1ccnc2ccccc12
active: Potency [10] 3.98 µM
inactive: Potency [1] > 11.4 µM | Potency [11] | activity change, negative = inhibition [3] 0.393% | activity, negative = inhibition [8] 3.16% | Potency [4] > 46 µM | Potency [5] > 9.22 µM | activity change, negative = inhibition [6] 5.22% [at 11.4 µM] | outcome [7] | Potency [9]

ClCC[N+]12CC[N+](CCCl)(CC1)C2 (tested in a mixture with another compound)
inactive: Potency [1] > 11.4 µM | activity change, negative = inhibition [2] 1.69% | activity change, negative = inhibition [3] -23.8% | activity, negative = inhibition [8] 3.41% | activity change, negative = inhibition [6] 2.18% [at 11.4 µM] | outcome [7]
